# Compounds without any hit were thinned out: in the full panel of roughly 83,000, 20% have a hit.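 Interpretation: 100, growth as untreated; towards 0, rising growth inhibition; 0, no net growth; 0 to -100, cell death. Compounds scoring below 10 were considered active.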 Values without a mark were called inactive. The source made the active and inactive calls.
# Assays:
# Test in all cases: NCI-60 one-dose screen, 48 h (100 = growth as untreated, 0 = no growth, -100 = all killed)
# Conditions in all cases: 10 µM unless noted
# HCT-15 colon = test system: HCT-15 colon
# HT29 colon = test system: HT29 colon
# SNB-19 CNS = test system: SNB-19 CNS
# U251 CNS = test system: U251 CNS
# PC-3 prostate = test system: PC-3 prostate
# SK-MEL-5 melanoma = test system: SK-MEL-5 melanoma
# UACC-62 melanoma = test system: UACC-62 melanoma
# SK-MEL-28 melanoma = test system: SK-MEL-28 melanoma
# LOX IMVI melanoma = test system: LOX IMVI melanoma
SMILES,growth (HCT-15 colon),growth (HT29 colon),growth (SNB-19 CNS),growth (U251 CNS),growth (PC-3 prostate),growth (SK-MEL-5 melanoma),growth (UACC-62 melanoma),growth (SK-MEL-28 melanoma),growth (LOX IMVI melanoma)
NC(N)=N/N=C/c1ccc(-c2ccc(-c3cc(Cl)cc(Cl)c3)s2)cc1,-74.5% (active),-74.9% (active),40%,-84.1% (active),-38.5% (active),86.9%,48.2%,96.5%,
N=C(N)c1ccc(-c2ccc(-c3cncc4ccccc34)s2)cc1F,-80.6% (active),-91.7% (active),-76.1% (active),-92.3% (active),-93.6% (active),-99.1% (active),-91.3% (active),85.7%,
ClC(Cl)c1nc(-c2ccccc2)nc2cc(-c3ccccc3)nn12,7.78% (active),2.11% (active),55.7%,14.6%,35.4%,90.4%,62.8%,107%,
CN(C)c1cccc2c(S(=O)(=O)/N=C(\N)Nc3nc4ccccc4s3)cccc12,42.9%,48.2%,53.6%,55.4%,48.2%,40.5%,42.8%,78.9%,51.7%
O=C(CN1CCN(c2cc3c(cc2F)c(=O)c(C(=O)N/N=C/c2ccccc2O)cn3C2CC2)CC1)N/N=C\c1ccccc1O,18.4%,39.2%,29.9%,24.8%,30.3%,-47.5% (active),0.0993% (active),20.7%,2.01% (active)
O=S(=O)(NCCCNc1nccc(-n2ccc3cccnc32)n1)c1ccc(Br)cc1,102%,107%,102%,106%,96.5%,101%,99.5%,108%,96.3%
N=C(N)c1ccc(-c2cc(Cl)cc(Cl)c2)cn1,86.4%,55.5%,92.7%,97.3%,80%,89.3%,97.2%,97.3%,
S=c1[nH]nc(-c2cc3ccc2CCc2ccc(cc2)CC3)n1C1CC1,96.6%,95.7%,95.5%,97.4%,95.8%,95.7%,80.2%,102%,95%
Cc1ccc(S(=O)(=O)NCCCNc2cc(-c3cn(C(C)(C)C)nc3-c3cccc(O)c3)ccn2)cc1,16.5%,12.8%,80%,58.1%,39.6%,42.8%,66.8%,60.6%,13.5%
NC(=O)CCCN1C/C(=C\c2ccccc2)C(=O)c2ccccc21,105%,93.2%,88.7%,96.7%,89.6%,104%,87.2%,95.7%,104%
CCCCCCN1CSC(=S)N(CCCCCC)C1,103%,115%,106%,103%,83.6%,94.5%,95.3%,102%,91.8%
O=C(Nc1cccc(-n2cc(-c3ccncc3)c(-c3ccc(Cl)c(O)c3)n2)c1)c1ccccc1,58.2%,53.5%,99.7%,75.4%,50.3%,59.4%,68.3%,48.1%,68.5%
COc1ccc(/C=C2\N=C(c3ccccc3)N(C(=O)c3ccccc3O)NC2=O)cc1,104%,104%,96.6%,94.2%,,101%,82.8%,109%,95.6%
COc1ccc(Nc2[nH]n3c(=O)cc(-c4ccccc4)nc3c2C(=O)Nc2ccc(C)cc2)c(OC)c1,89.6%,112%,56.3%,,76.9%,98.4%,64%,95%,87%
COc1ccc(OC)c(/C=C2\Oc3cc(OCCCN4CCCC4)ccc3C2=O)c1,20%,10.3%,82.1%,74.2%,82.9%,,95.9%,87.4%,12%
CN1C(=O)N(C)C2C1NN=c1s/c(=C\C=C\c3ccccc3)c(=O)n12 (stereo unspecified),32.4%,20.7%,57.9%,63.7%,40.9%,,43.6%,68.4%,46.4%
S=C(S)NCCc1c[nH]c2ccccc12,97.2%,110%,96.3%,108%,91.4%,,88.4%,113%,87.2%
N[C@@H]1CCN(C(=O)c2cc3cc(Cl)c(F)c(F)c3[nH]2)C1,96.8%,88%,90.2%,86.2%,90.5%,,104%,105%,84%
COc1ccc(-c2c(N)n[nH]c2-c2cc(OC)c(OC)c(OC)c2)cc1,24.6%,4.25% (active),35.9%,,40.9%,0.844% (active),25.7%,50.4%,43.2%
O=C1c2c(Cl)c(Cl)c(Cl)c(Cl)c2C(=O)C2(Cl)CC=CCC12Cl (stereo unspecified),-74.2% (active),-39.2% (active),13.5%,,-55.4% (active),57.3%,32.6%,-58.8% (active),-84.3% (active)
CCN(CC)c1ccc(/C=C2\Oc3ccc(O)c(I)c3C2=O)cc1,37%,72.4%,49.7%,49.1%,52.8%,,49.8%,74.3%,34.2%
C=C1c2nc3ccccc3n2C=C(c2ccc(Cl)cc2)N1Cc1ccccc1,78.2%,77.4%,85.3%,90.9%,,79.1%,71%,147%,90.5%
CCOC(=O)c1c(/N=C2\SC(=O)/C(=C\C(=O)OC)N2NC)sc2c1CCN(C(=O)OCC)C2,95.9%,99%,99.2%,,94.8%,99.5%,97.7%,101%,94.2%
Cc1ccc(-c2cc3nc(C(Cl)Cl)nc(-c4cccnc4)n3n2)cc1,-23.4% (active),-27% (active),23.4%,-15.3% (active),-4% (active),44.8%,33.3%,53.2%,
COc1cc(Nc2nc(N[C@H]3CCCC[C@@H]3N)nc3cc[nH]c(=O)c23)cc(OC)c1,60.9%,7.69% (active),37.4%,,44.6%,57.7%,41.2%,,-66.8% (active)
OB(O)c1cccc(-c2nc3ccc4[nH]ncc4c3c3c2CCCC3)c1F,35.2%,45.2%,58.3%,,55.5%,79.5%,27.4%,92.5%,26.3%
O=C1c2c(c3c4ccccc4n(CCCCCCBr)c3c3[nH]c4ccccc4c23)C(=O)N1O,7.75% (active),-19.7% (active),24.2%,10.9%,4.24% (active),-69.5% (active),,,-70.2% (active)
COc1ccc(/C=C2\Oc3cc(OCCCN4CCCC4)ccc3C2=O)cc1,26.3%,17%,92.4%,82.7%,85.5%,,100%,103%,13.3%
CCN1C(=O)N(CC)C2C1NN=c1s/c(=C\c3cccnc3)c(=O)n12 (stereo unspecified),18.9%,8.17% (active),29.2%,19.1%,21.3%,,30.7%,51.8%,46%
CN(C)CCCN(c1nc(C(Cl)(Cl)Cl)ns1)c1nc(C(Cl)(Cl)Cl)ns1,41.2%,0.235% (active),64.2%,27.4%,22.2%,,1.86% (active),51.9%,-31.4% (active)

# Reference: PubChem BioAssay (NCI)
